Reference: PubChem BioAssay (NCI)
About 83,000 compounds went through this panel and 20% of them were active in at least one assay; those are over-represented in the sample as a whole.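 Assay: single dose, 48 h. Readout: percent growth (0 = no net growth; negative = cell death). Active: <10.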 Active and inactive are the calls of the source.

These compounds were tested on HL-60(TB) leukemia (assay: NCI-60 one-dose screen, 48 h (100 = growth as untreated, 0 = no growth, -100 = all killed)). Conditions: 10 µM unless noted.
`CN1C2CCC1/C(=C\c1ccc(F)cc1)C(=O)/C2=C/c1ccc(F)cc1` was tested, and the growth was 12.1% (inactive).
For `NC(=O)NCCO`, the growth was 109% (inactive).
`COc1ccc(Nc2ncc(Br)c(NCCCNC(=O)C3CCC3)n2)cc1` was tested, and the growth was -12.8% (active).
In the case of `O=[N+]([O-])c1ccc(N=Nc2c(O)c(N=Nc3cc([N+](=O)[O-])cc([N+](=O)[O-])c3O)cc(N=Nc3cc(S(=O)(=O)O)cc4cc(S(=O)(=O)O)cc(O)c34)c2O)cc1`, the growth was 87.2% (inactive).
With `COc1ccc(CCn2cncc2-c2c[nH]c3ccccc23)cc1` the growth was 93.5% (inactive).
`CCNC(=S)N(Cc1ccccc1)Cc1ccccc1` was tested, and the growth was 96.2% (inactive).
With `COc1cc(/C=C(\C#N)C(=O)c2ccccc2)ccc1OCc1ccccc1` the growth was 103% (inactive).
With `Cc1c(C(=O)O)nnn1-c1nccs1` the growth was 95.5% (inactive).
`COc1ccc(-c2cc(-c3cccs3)n(N=O)c(=O)c2C#N)cc1` was tested, and the growth was 94.7% (inactive).
For `COc1ccc2cc(-c3cc(OC)c(OC)c(OC)c3)c(=O)oc2c1`, the growth was 55.3% (inactive).
With `Cc1cc([N+](=O)[O-])c(C)cc1C(=O)O` the growth was 107% (inactive).
With `Cc1nn2c(/C=C3/C(=O)Nc4cc(Cl)ccc43)c(-c3ccccc3)nc2s1` the growth was 32.2% (inactive).
In the case of `CSc1ccc2c3c(n(CCCn4ccnc4)c(=O)c2c1)-c1ccccc1C3=O`, the growth was 15.5% (inactive).
With `Nc1c(Cl)cc(N=Nc2ccccc2)cc1Cl` the growth was 97.4% (inactive).
`NS(=O)(=O)c1cnccc1Sc1ccncc1S(N)(=O)=O` was tested, and the growth was 82.5% (inactive).
`O=C(O)c1ccc2c(c1)C(=O)N(Cc1ccccc1)C2=O` was tested, and the growth was 93.1% (inactive).
`CCCOC(=O)N[C@H]1CCc2c(Cl)c(OC)c(OC)c(OC)c2-c2ccc(SC)c(=O)cc21` was tested, and the growth was -36% (active).
`CN1CCN(Cc2ccc(NC(=O)c3cncc(C#Cc4nc(N)nc5[nH]ncc45)c3)cc2C(F)(F)F)CC1` was tested, and the growth was 1.4% (active).
With `O=S(=O)(NCCNc1nccc(-c2c(-c3cccc(O)c3)nc3occn23)n1)c1ccc(C(F)(F)F)cc1` the growth was 79.1% (inactive).
For `CCCCCCCCCCCCCCn1cc(C2=C(c3coc4ccc(OC)cc34)C(=O)NC2=O)c2ccccc21`, the growth was 129% (inactive).
In the case of `CCNC(=O)C#Cc1ccc2c(C(=Nc3ccc(CN(C)C)cc3)c3ccccc3)c(O)[nH]c2c1`, the growth was -7.13% (active).
`CN(Cc1cccc(C(F)(F)F)c1)C(=O)[C@@H](CC(=O)N1CCC(N2CCCCC2)CC1)N1C(=O)[C@@H](N2C(=O)OC[C@@H]2c2ccccc2)[C@H]1/C=C/c1ccccc1` was tested, and the growth was 70.1% (inactive).
For `CCSc1ccc2c(c1)N(CCCN1CCN(C)CC1)c1ccccc1S2`, the growth was 37.1% (inactive).
For `CCCC(CCC)(C(N)=O)C(=O)O`, the growth was 104% (inactive).
For `O=C(N=c1oc2ccccc2cc1-c1cc2ccccc2[nH]1)c1ccc(Cl)cc1`, the growth was 26.2% (inactive).
For `Oc1cc(Nc2ccnc3cc(Cl)ccc23)c2ncccc2c1`, the growth was 93.1% (inactive).
